An excerpt weighted towards active compounds, which were near 2.4% of everything screened.
Pf gamet viab: P. falciparum stage V gametocyte viability inhibition; P. falciparum stage V gametocytes, ATP luminescence, 24 h; inhibition, % at 10.9 µM; hit rate 0.065% among 150,000; AID 743093;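 active = inhibition above the mean plus 3 SD of compounds within the control limits, set per campaign, cut at about 38% in these data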
MEKK2wt PB1 HTS: raises or lowers MEK5 binding to wildtype human MEKK2 PB1 domain; AID 1531; hit rate 1.1% among 290,000; bead flow cytometry, Alexa488-MEK5 binding to MEKK2 WT; actives lie on both sides; binding response (% of control), % at 10 µM; Q9Y2U5; in the data active = binding response below about 67% or above about 130%
MEKK3 PB1 HTS: MEKK3-MEK5 PB1 interaction, increase or decrease. Q99759. bead-based flow cytometry, Alexa488-MEK5 binding to MEKK3; actives lie on both sides; 0 = blocked by unlabeled MEK5, 100 = vehicle. binding response (% of control), % at 10 µM. hit rate 1.4% among 290,000;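 active = binding response more than 3 SD above or below the average of its plate-row segment, actives on both sides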;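 note: Alexa488 bead fluorescence after subtracting the streptavidin-only scavenger bead signal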
Target sequence (Q99759 whole entry, looked up): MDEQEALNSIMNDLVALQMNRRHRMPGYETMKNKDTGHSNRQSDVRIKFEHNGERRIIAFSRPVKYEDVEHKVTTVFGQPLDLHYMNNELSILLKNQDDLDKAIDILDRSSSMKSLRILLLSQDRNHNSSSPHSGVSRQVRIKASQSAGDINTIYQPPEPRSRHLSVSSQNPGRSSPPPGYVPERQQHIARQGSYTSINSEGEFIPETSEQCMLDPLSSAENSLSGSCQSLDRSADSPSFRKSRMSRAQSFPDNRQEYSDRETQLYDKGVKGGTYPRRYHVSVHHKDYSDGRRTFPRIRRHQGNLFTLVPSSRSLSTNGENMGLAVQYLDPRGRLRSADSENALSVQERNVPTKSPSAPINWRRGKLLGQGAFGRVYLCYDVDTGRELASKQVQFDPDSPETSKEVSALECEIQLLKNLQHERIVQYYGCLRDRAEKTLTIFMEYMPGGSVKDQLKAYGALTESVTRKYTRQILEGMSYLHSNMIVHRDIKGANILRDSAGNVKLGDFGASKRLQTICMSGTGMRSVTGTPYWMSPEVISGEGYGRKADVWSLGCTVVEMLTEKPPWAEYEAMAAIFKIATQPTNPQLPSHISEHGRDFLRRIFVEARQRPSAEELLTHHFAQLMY
Arbovirus inh: antivirals against arbovirus infection; hit rate 0.37% among 200,000; arbovirus infection cell-based antiviral screen; inhibition, % at 10 µM; AID 1251; in the data active = inhibition above about 30%
MEKK2mut PB1 HTS: signal of MEK5 binding to mutant human MEKK2 PB1 domain | bead flow cytometry, Alexa488-MEK5 binding to MEKK2 mutant | percent response, % at 10 µM | hit rate 0.35% among 290,000 | AID 1530; in the data active = percent response above about 24%, passing the limit was not always enough
MEKK2wt confirm: raises or lowers MEK5 binding to wildtype human MEKK2, retest | binding response (% of control), % at 10 µM | shares compounds with MEKK3 PB1 HTS | hit rate 2.4% among 5,900 | bead flow cytometry, Alexa488-MEK5 binding to MEKK2 WT; actives lie on both sides | AID 1892; in the data active = binding response below about 16% or above about 210%; inactive = in between
MEKK2mut-MEK5: signal of MEK5 binding to mutant human MEKK2, retest | AID 1893 | shares compounds with MEKK3 PB1 HTS | percent response, % at 10 µM | hit rate 2% among 5,900 | bead flow cytometry, Alexa488-MEK5 binding to MEKK2 mutant; in the data active = percent response mostly above about 71%, no sharp cut-off; inactive = mostly below about 38%;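 note: higher means compound restores mutant binding toward wildtype level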
MEKK3-MEK5 inh: MEKK3-MEK5 PB1 inhibition, single concentration confirmation; shares compounds with MEKK3 PB1 HTS; bead flow cytometry, Alexa488-MEK5 binding to MEKK3; stronger effect = lower value; binding response (% of control), % at 10 µM; hit rate 1.8% among 5,900; AID 1894;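 active = binding response below 72% of control, or above a set upper limit, though filed actives all read lower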
Of the large screens only hits and unclear results are named; the others gave an inactive call (follow-up assays come after a bar, where shown); [ ] = dose if it differs, or a comment.

NC(=O)c1ccccc1N/C=C/C(=O)c1ccccc1	none
Cc1cccc(C(=O)OCc2cnc(Cl)s2)c1	MEKK2wt PB1 HTS 25[inhibitor], MEKK3 PB1 HTS 15[inhibitor] (no result: Pf gamet viab) | MEKK2wt confirm inactive | MEKK2mut-MEK5 inactive | MEKK3-MEK5 inh inactive
O=C(Nc1ccc(N2CCCCC2)cc1)c1cccnc1Cl	none
O=C(C(=O)N1CCN(c2ccccc2)CC1)c1cn(CC(=O)N2CCCCCC2)c2ccccc12	none (no result: Pf gamet viab, Arbovirus inh)
O=C(CCNC(=O)c1ccccc1)N=Nc1c(O)[nH]c2ccccc12	MEKK2mut PB1 HTS 94
COc1ccc(Cc2c(O)nc(SCC(=O)N3CCOCC3)[nH]c2=O)cc1	none (no result: Arbovirus inh)
Cc1nc2ccccc2c2nc3ccccc3n12	none (no result: Pf gamet viab, MEKK2wt PB1 HTS, MEKK3 PB1 HTS, MEKK2mut PB1 HTS)
N#CC1=C(N)Oc2cc(O)ccc2C1c1cccnc1 (centres undefined)	MEKK3 PB1 HTS 132 | MEKK2wt confirm inactive | MEKK2mut-MEK5 inactive | MEKK3-MEK5 inh inactive
O/N=C(/c1ccccc1)c1cc2cc(Br)cc(Br)c2o1	none (no result: Pf gamet viab, Arbovirus inh)
Cn1c(=O)c2c(SCCN3CCOCC3)nc(C3CCCC3)nc2n(C)c1=O	MEKK3 PB1 HTS 58[inhibitor] (no result: Pf gamet viab) | MEKK2wt confirm inactive | MEKK2mut-MEK5 inactive | MEKK3-MEK5 inh inactive
O=C(CN1C(=O)COc2ccc(Cl)cc21)NCC1CCCO1 (centres undefined)	none (no result: Pf gamet viab, Arbovirus inh)
COc1cc(/C=C2/SC(=S)N(Cc3ccccc3)C2=O)ccc1OCC(=O)O	none (no result: Pf gamet viab, Arbovirus inh)
COc1ccccc1Nc1nc(NCCCN(C)C)nc(N)c1[N+](=O)[O-]	MEKK2wt PB1 HTS 145 (no result: Arbovirus inh) | MEKK2wt confirm inactive | MEKK2mut-MEK5 inactive | MEKK3-MEK5 inh inactive
CS(=O)(=O)N1CCN(c2ccc(NC(=O)c3cccnc3Cl)cc2)CC1	MEKK2wt PB1 HTS -3.0[inhibitor], MEKK3 PB1 HTS 1.0[inhibitor] (no result: Pf gamet viab) | MEKK2wt confirm inactive | MEKK2mut-MEK5 inactive | MEKK3-MEK5 inh inactive
O=C(CSc1nc(O)c(Cc2ccccc2)c(=O)[nH]1)N1CCOCC1	MEKK3 PB1 HTS 131 (no result: Arbovirus inh) | MEKK2wt confirm inactive | MEKK2mut-MEK5 inactive | MEKK3-MEK5 inh inactive
COc1ccc(C2c3ccc(O)cc3Oc3ncn(CCN4CCOCC4)c(=N)c32)cc1 (centres undefined)	none (no result: Arbovirus inh)
CCN(CC)c1ccc(/C=C/c2cc(-c3ccccc3)c3ccccc3n2)cc1	MEKK3 PB1 HTS 74[inhibitor] (no result: Pf gamet viab, Arbovirus inh)
CC(C)(C)N/N=C1\CC(c2ccccc2)Oc2ccccc21 (centres undefined)	none
CC(=O)C1=C(C)NC(=O)CC1c1ccc(Br)cc1 (centres undefined)	none
CCOC(=O)Cn1nc(C)c(NC(=O)COc2cccc(Cl)c2)c1C	MEKK3 PB1 HTS 132 | MEKK2wt confirm inactive | MEKK2mut-MEK5 inactive | MEKK3-MEK5 inh inactive
O=C(CN1C(=O)C(=O)N(C2CCCC2)C1=O)Nc1ccc(N2CCOCC2)cc1	none
O=C(CSc1ccccc1)NCCSCc1ccccc1	MEKK3 PB1 HTS 140 | MEKK2wt confirm inactive | MEKK2mut-MEK5 inactive | MEKK3-MEK5 inh inactive
CSc1ccc(CN(C)CC(=O)NCCc2ccccc2)cc1	none (no result: Pf gamet viab, Arbovirus inh)
Cc1sc2nc(C(C)C)nc(SCC(=O)NCc3ccco3)c2c1C	MEKK2wt PB1 HTS -6.0[inhibitor], MEKK3 PB1 HTS -1.0[inhibitor] (no result: Pf gamet viab) | MEKK2wt confirm inactive | MEKK2mut-MEK5 inactive | MEKK3-MEK5 inh inactive
O=C(Nc1ccccc1)Nc1ccccc1C(=O)NCCCN1CCOCC1	none (no result: Arbovirus inh)
COc1cccc(CC(NC(C)=O)C(=O)NC2CCN(S(=O)(=O)c3ccc(C)cc3)CC2)c1OC (centres undefined)	none
CCn1cc(C(=O)O)c(=O)c2cc(F)c(N3CCNCC3)cc21	MEKK3 PB1 HTS 74[inhibitor] (no result: Pf gamet viab) | MEKK2wt confirm inactive | MEKK2mut-MEK5 inactive | MEKK3-MEK5 inh inactive
C[N+]1(CCC(=O)c2ccccc2)CCCCC1	MEKK2wt PB1 HTS 2.0[inhibitor], MEKK3 PB1 HTS 2.0[inhibitor] | MEKK2wt confirm inactive | MEKK2mut-MEK5 inactive | MEKK3-MEK5 inh inactive
COc1cc(Br)c(-c2sc(Nc3ccccc3)n[n+]2-c2ccc(F)cc2)cc1OC	MEKK2mut PB1 HTS 34 (no result: Pf gamet viab, Arbovirus inh) | MEKK2wt confirm inactive | MEKK2mut-MEK5 inactive | MEKK3-MEK5 inh inactive
COc1ccc(-c2[nH]ncc2CN2CCCCCCC2)c(OC)c1	MEKK2wt PB1 HTS 223, MEKK2mut PB1 HTS 98 | MEKK2wt confirm 214 | MEKK2mut-MEK5 79 | MEKK3-MEK5 inh inactive
Cc1cc(/C=C2/C(=O)NN(c3ccccc3)C2=O)c(C)n1-c1ccc(O)cc1	none
CC(C)C(C(=O)N1CCN(C(=O)OC(C)(C)C)CC1)n1cc(-c2cn([C@@H](C)C(=O)N3CCN(C(=O)OC(C)(C)C)CC3)nn2)nn1 (some centres undefined)	none (no result: Pf gamet viab, Arbovirus inh)
CCc1ccc(C(=O)COC(=O)c2n[nH]c3ccccc23)cc1	none

Assay outcomes (PubChem BioAssay)
